m5-HT2A agonist: activates the mouse 5-HT2A serotonin receptor; activation, % at 7.6 µM; P35363; 360,000 compounds, 0.66% hits; AID 624169; CHO-K1 mHTR2A beta-arrestin complementation, luminescence; percent of 30 µM serotonin response;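 active means activation above a run cutoff, the mean activation of all tested compounds plus 3 SD, cut at about 14% in these data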;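 further: 0% = plate median of compound wells and 100% = 30 µM serotonin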
sPLA2-III inh: Inhibits HGIII-sPLA2 liposome hydrolysis, primary screen. 370,000 compounds, 0.56% hits. Q9NZ20. AID 743126. QFRET BODIPY PC-A2 liposome hydrolysis, fluorescence. inhibition, % at 12.2 µM;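 active means inhibition above mean plus 3 SD of compounds lying within the high and low control bounds, cut at about 19% in these data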;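 further: 0% = median of test compound wells and 100% = no enzyme DMSO wells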
Target sequence (Q9NZ20 whole entry, looked up): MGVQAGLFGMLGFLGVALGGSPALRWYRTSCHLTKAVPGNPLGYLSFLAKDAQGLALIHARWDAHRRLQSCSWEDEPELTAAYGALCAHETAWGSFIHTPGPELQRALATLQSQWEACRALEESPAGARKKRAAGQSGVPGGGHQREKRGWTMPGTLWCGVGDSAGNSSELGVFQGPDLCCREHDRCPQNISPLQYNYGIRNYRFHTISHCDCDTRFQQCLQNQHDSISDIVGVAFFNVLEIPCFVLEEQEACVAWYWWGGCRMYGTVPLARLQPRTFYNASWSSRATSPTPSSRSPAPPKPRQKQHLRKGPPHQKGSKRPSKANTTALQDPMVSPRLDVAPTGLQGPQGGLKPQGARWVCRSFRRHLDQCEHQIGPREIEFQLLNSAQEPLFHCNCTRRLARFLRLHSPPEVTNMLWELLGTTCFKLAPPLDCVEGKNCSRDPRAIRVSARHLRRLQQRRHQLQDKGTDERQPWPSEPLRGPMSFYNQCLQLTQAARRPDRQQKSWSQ
MOR-DOR inv ag: mu-delta opioid heterodimer inverse agonism; 340,000 compounds, 0.21% hits; cell-based MOR-DOR heterodimer luminescence; P35372+P41143; inhibition, % at 9.3 µM; in the data active means inhibition above about 22%, passing the limit was not always enough;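 further: 0% = cells with DMSO and 100% = wells without cells with DMSO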
HTR5A inv ctr: counter-screen for OPRM1-OPRD1 inverse agonists: human HTR5A inverse agonism | inhibition, % at 9.3 µM | AID 504634 | P47898 | HTR5A cell line, luminescence | 340,000 compounds, 0.083% hits; in the data active means inhibition mostly above about 23%, no sharp cut-off; inactive means mostly below about 18%;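 further: 0% = cells with DMSO and 100% = no-cell wells with DMSO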
HTR5A ag: HTR5A agonism, opioid heterodimer counter-screen; activation, % at 9.3 µM; P47898; 340,000 compounds, 0.61% hits; AID 504692; HTR5A agonist assay, luminescence, cell-based; in the data active means activation mostly above about 9.5%, no sharp cut-off; inactive means mostly below about 7.6%;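 further: 0% = cells with vehicle only and 100% = reference agonist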
MOR-DOR ag: agonists of human mu-delta opioid receptor heterodimerization; 340,000 compounds, 0.3% hits; activation, % at 9.3 µM; P35372+P41143; cells, OPRM1-OPRD1 heterodimerization, luminescence;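 further: 0% = vehicle-treated cells and 100% = reference agonist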
MOR-DOR ag conf: confirmation of human OPRM1-OPRD1 heterodimerization agonists | shares compounds with MOR-DOR ag | activation, % at 9.3 µM | AID 504904 | 830 compounds, 45% hits | cells, MOR-DOR heterodimerization, luminescence complementation;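 further: 0% = vehicle-treated cells and 100% = reference agonist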
HTR5A ag ctr2: activates human HTR5A in OPRM1-OPRD1 agonist counter-screen; shares compounds with MOR-DOR ag; HTR5A agonist counterscreen, cell luminescence; activation, % at 9.3 µM; 830 compounds, 8% hits; AID 504905; in the data active means activation above about 17%;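 further: 0% = vehicle-treated cells and 100% = reference agonist response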
The depositor's hits bear a star; i = inactive; / = no result given. An excerpt weighted towards active compounds, which were near 2.2% of everything screened. Unless noted, no stated cut-off is given here; in the data, active means activation above about 18%; inactive means the rest.

SMILES	m5-HT2A agonist	sPLA2-III inh	MOR-DOR inv ag	HTR5A inv ctr	HTR5A ag	MOR-DOR ag	MOR-DOR ag conf	HTR5A ag ctr2
COCC1CCN(Cc2cn(-c3ccccc3F)nc2-c2cc(C)sc2C)CC1	-3	-1	-216	-12	-1	42*	55*	5
Cc1c(/C=N/NC(=O)CNc2ccccc2)c2ccccn2c1C(=O)c1ccc(Cl)cc1	-3	6	-9	1	3	2	/	/
Cc1ccc(-c2nnc(SCC(=O)N/N=C/c3ccc(C)s3)n2-c2ccc(C)cc2)cc1	9	1	-87	-16	1	18*	10	2
CC(OC(=O)COc1ccc(C#N)cc1)C(=O)Nc1ccc(Cl)cn1 (stereo unspecified)	-2	14	12	-6	2	-2	/	/
CCn1c(-c2ccccc2)c(C(=O)CCl)c2ccccc21	8	-1	-331	33	14	66*	-2	6
Cc1nc(NC(=O)c2ccc(Br)o2)ccc1Br	2	3	-8	-27	11	2	/	/
CCC(C)[C@H](NC(=O)[C@H](CC(C)C)NC(=O)OC(C)(C)C)C(=O)N[C@@H](Cc1ccccc1)C(=O)OC (stereo partly specified)	/	16	/	/	/	/	/	/
COc1ccc(-n2c(SCC(=O)NC3CCCCCC3)nnc2-c2ccncc2)cc1	/	5	/	/	/	/	/	/
CCOc1ccc(-n2c(SCC(=O)Nc3ccc4c(c3)OCCO4)nnc2-c2ccncc2)cc1	/	1	/	/	/	/	/	/
CCCCOc1ccc(C(=O)NC2CCCCN(Cc3cccc(C(F)(F)F)c3)C2=O)cc1 (stereo unspecified)	/	12	/	/	/	/	/	/
O=C(NCCCNc1ccc([N+](=O)[O-])cc1)C(F)(F)F	-2	-1	10	-7	-1	-2	/	/
N=c1n(Cc2ccc(Cl)cc2)c2ccccc2n1CC(O)COc1ccccc1 (stereo unspecified)	-1	6	i	-41	14*	94*	-2	0
O=C(N[C@@H]1C/C=C\C[C@H](CC(=O)N(CCO)Cc2ccccc2)C(=O)NC[C@@H](c2ccccc2)OC1=O)OCC1c2ccccc2-c2ccccc21	-5	-24	-9	5	10	2	/	/
COc1ccccc1CN1CCN(C(CC(C)C)c2nnnn2Cc2cccs2)CC1 (stereo unspecified)	-8	-7	-268	-38	8	46*	63*	2
CCCCCOC(=O)CSc1n[nH]c(=O)[nH]c1=O	1	-1	3	-8	3	-1	/	/
COc1cccc(C(=O)N[C@H](C(=O)N2CCC[C@H]2C(=O)NCc2ccccc2)C2CCCCC2)c1	/	10	/	/	/	/	/	/
COc1ccc(C(CNc2ncnc3sccc23)N(C)C)cc1OC (stereo unspecified)	-1	-2	-154	0	0	20*	0	25*
CCCCC(=O)Nc1cc(Cl)ccc1C(=O)O	-1	-1	7	-2	4	-1	/	/
Cc1ccc2nc(-c3ccc(NC(=O)Cc4cccs4)cc3)[nH]c2c1	-4	1	-135	18	-8	23*	18	6
Cc1ccc(C)c(N2CCN(C(=S)Nc3ccc4nc(N5CCN(C)CC5)cc(C)c4c3)CC2)c1	-9	-15	-91	-27	9	18*	22*	4
COC(=O)[C@]12C[C@H](CC(=O)NCCCN3CCCC3=O)C(=O)N(Cc3ccc4c(c3)OCO4)C1=C[C@H](C(C)(C)C)O[C@@H]2C	/	-2	/	/	/	/	/	/
COc1ccc(C(CNC(=O)c2cccc(NS(=O)(=O)c3ccc(C)c(F)c3)c2)N(C)C)cc1 (stereo unspecified)	-5	-28	-363	7	-3	70*	1	-2
Cc1ccc2c(Cl)c(Cc3ccccc3)c(=S)[nH]c2n1	-3	15	-104	-2	0	21*	35*	-2
Cc1cc(NC(=O)CSc2ccc(-c3nc4cc(C)c(C)cc4[nH]3)cn2)no1	0	/	-106	-12	4	20*	1	12

Screening data deposited in PubChem by The Scripps Research Institute Molecular Screening Center.
